PubChem BioAssay AID1159580 (chemical genetic matrix, 2015)
Values joined by “and” are separate entries in the source; they are usually repeats but may differ in a detail not shown here. Identical values can stand only once. Out of some 5,500 compounds screened, about 2,000 (36%) were called active. Inconclusive results (about 18%) are left out. No stated cut-off is given here; in the data, active means normalized growth mostly below about 0.91 (no sharp cut-off); inconclusive means no clear call, values can overlap the other calls; inactive means mostly above about 0.92. The list shows a part of the results.

Test: chemical genetic growth profiling, strain panel (AID 1159580);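 further: tested at 20 µM; growth read once vehicle control cultures reached saturation at 30 °C; 1 = growth at the plate median or of vehicle wells; lower values mean less growth of the strain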
Settings: growth OD

Measured: normalized growth

N[C@@H](Cc1cc(I)c(Oc2cc(I)c(O)c(I)c2)c(I)c1)C(=O)O
active: S. cerevisiae deletion strains, locus YCL029C, strain bik1, active compounds read low 1.22 [resistant] | S. cerevisiae deletion strains, locus YDL192W, strain arf1, active compounds read low 1.12 [resistant] | S. cerevisiae deletion strains, locus YDR388W, active compounds read low 1.09 [resistant] | S. cerevisiae deletion strains, locus YHR079C, strain IRE1 (second series), active compounds read low 1.27 [resistant] | S. cerevisiae deletion strains, locus YHR200W, strain rpn10, active compounds read low 1.19 [resistant] | S. cerevisiae deletion strains, locus YIR030C, strain dcg1, active compounds read low 1.13 [resistant] | S. cerevisiae deletion strains, locus YJL168C, strain set2, active compounds read low 1.1 [resistant] | S. cerevisiae deletion strains, locus YLR102C, strain apc9, active compounds read low 1.09 [resistant] | S. cerevisiae deletion strains, locus YLR330W, strain CHS5, active compounds read low 1.13 [resistant] | S. cerevisiae deletion strains, locus YLR371W, strain rom2, active compounds read low 1.2 [resistant] | S. cerevisiae deletion strains, locus YMR078C, strain ctf18, active compounds read low 1.16 [resistant] | S. cerevisiae deletion strains, locus YMR223W, strain ubp8, active compounds read low 1.25 [resistant] | S. cerevisiae deletion strains, locus YNL307C, strain MCK1, active compounds read low 0.851 | S. cerevisiae deletion strains, locus YNR052C, strain pop2, active compounds read low 1.24 [resistant] | S. cerevisiae deletion strains, locus YOL147C, strain pex11, active compounds read low 1.08 [resistant] | S. cerevisiae deletion strains, locus YOR144C, strain elg1, active compounds read low 1.2 [resistant] | S. cerevisiae deletion strains, locus YOR316C, strain cot1, active compounds read low 1.22 [resistant] | S. cerevisiae deletion strains, locus YPR141C, strain kar3, active compounds read low 1.23 [resistant] | S. cerevisiae deletion strains, locus YPR163C, strain tif3, active compounds read low 1.14 [resistant] | S. cerevisiae deletion strains, locus YPR167C, strain met16, active compounds read low 1.17 [resistant]
inactive: S. cerevisiae deletion strains, locus YAL013W, strain DEP1, active compounds read low 1.05 | S. cerevisiae deletion strains, locus YBR021W, strain FUR4, active compounds read low 1.07 | S. cerevisiae deletion strains, locus YBR229C, strain ROT2, active compounds read low 1.02 | S. cerevisiae deletion strains, locus YDL035C, strain GPR1, active compounds read low 1.04 | S. cerevisiae deletion strains, locus YDL074C, strain BRE1, active compounds read low 1.04 | S. cerevisiae deletion strains, locus YDL101C, strain DUN1, active compounds read low 1.04 | S. cerevisiae deletion strains, locus YDL134C, strain PPH21, active compounds read low 1.03 | S. cerevisiae deletion strains, locus YDL185W, strain tfp1, active compounds read low 1.03 | S. cerevisiae deletion strains, locus YDR101C, strain arx1, active compounds read low 1.04 | S. cerevisiae deletion strains, locus YDR150W, strain NUM1, active compounds read low 1.06 | S. cerevisiae deletion strains, locus YDR162C, strain NBP2, active compounds read low 1.03 | S. cerevisiae deletion strains, locus YDR318W, strain mcm21, active compounds read low 1 | S. cerevisiae deletion strains, locus YDR502C, strain sam2, active compounds read low 1.05 | S. cerevisiae deletion strains, locus YEL061C, strain CIN8, active compounds read low 1.05 | S. cerevisiae deletion strains, locus YER110C, active compounds read low 1.1 | S. cerevisiae deletion strains, locus YER155C, strain BEM2, active compounds read low 1.06 | S. cerevisiae deletion strains, locus YER167W, strain BCK2, active compounds read low 1.01 | S. cerevisiae deletion strains, locus YGL078C, strain dbp3, active compounds read low 1.01 | S. cerevisiae deletion strains, locus YGL086W, strain mad1, active compounds read low 1 | S. cerevisiae deletion strains, locus YGL248W, strain PDE1, active compounds read low 1.02 | S. cerevisiae deletion strains, locus YGR078C, strain PAC10, active compounds read low 1.03 | S. cerevisiae deletion strains, locus YGR135W, strain pre9, active compounds read low 1.04 | S. cerevisiae deletion strains, locus YGR229C, strain SMI1, active compounds read low 1.03 | S. cerevisiae deletion strains, locus YGR252W, strain gcn5, active compounds read low 1.17 | S. cerevisiae deletion strains, locus YHR030C, strain SLT2, active compounds read low 1.02 | S. cerevisiae deletion strains, locus YHR079C, strain IRE1, active compounds read low 1.05 | S. cerevisiae deletion strains, locus YHR094C, strain hxt1, active compounds read low 1.04 | S. cerevisiae deletion strains, locus YHR129C, strain ARP1, active compounds read low 1.04 | S. cerevisiae deletion strains, locus YIL066C, strain RNR3, active compounds read low 1.01 | S. cerevisiae deletion strains, locus YIL073C, strain SPO22, active compounds read low 1.07 | S. cerevisiae deletion strains, locus YIL125W, strain kgd1, active compounds read low 1.04 | S. cerevisiae deletion strains, locus YJL095W, strain BCK1, active compounds read low 0.994 and 1.02 | S. cerevisiae deletion strains, locus YJL134W, strain LCB3, active compounds read low 1.03 | S. cerevisiae deletion strains, locus YJL187C, strain SWE1 (second series), active compounds read low 1.02 | S. cerevisiae deletion strains, locus YJR043C, strain POL32, active compounds read low 1.04 | S. cerevisiae deletion strains, locus YJR066W, strain TOR1, active compounds read low 0.978 | S. cerevisiae deletion strains, locus YJR075W, strain HOC1, active compounds read low 1.05 | S. cerevisiae deletion strains, locus YKL009W, strain mrt4, active compounds read low 0.928 | S. cerevisiae deletion strains, locus YKL068W, active compounds read low 0.963 | S. cerevisiae deletion strains, locus YKL085W, strain MDH1 (second series), active compounds read low 0.995 | S. cerevisiae deletion strains, locus YKL085W, strain MDH1, active compounds read low 0.995 | S. cerevisiae deletion strains, locus YKL190W, strain CNB1, active compounds read low 1.04 | S. cerevisiae deletion strains, locus YKR001C, strain vps1, active compounds read low 0.953 | S. cerevisiae deletion strains, locus YLR039C, strain RIC1, active compounds read low 1.04 | S. cerevisiae deletion strains, locus YLR058C, strain SHM2, active compounds read low 1.03 | S. cerevisiae deletion strains, locus YLR113W, strain HOG1, active compounds read low 1.01 | S. cerevisiae deletion strains, locus YLR262C, strain YPT6, active compounds read low 1.06 | S. cerevisiae deletion strains, locus YLR268W, strain sec22, active compounds read low 1.05 | S. cerevisiae deletion strains, locus YLR342W, strain FKS1 (second series), active compounds read low 0.998 | S. cerevisiae deletion strains, locus YLR418C, strain cdc73, active compounds read low 0.998 | S. cerevisiae deletion strains, locus YML016C, strain PPZ1, active compounds read low 1.02 | S. cerevisiae deletion strains, locus YML032C, strain rad52, active compounds read low 1.03 | S. cerevisiae deletion strains, locus YML124C, strain tub3, active compounds read low 1.06 | S. cerevisiae deletion strains, locus YMR263W, strain SAP30, active compounds read low 1.06 | S. cerevisiae deletion strains, locus YMR307W, strain GAS1, active compounds read low 1.05 | S. cerevisiae deletion strains, locus YNL067W, strain RPL9B, active compounds read low 1.02 | S. cerevisiae deletion strains, locus YNL128W, strain TEP1, active compounds read low 1.05 | S. cerevisiae deletion strains, locus YNL153C, strain GIM3, active compounds read low 1.02 | S. cerevisiae deletion strains, locus YNL183C, strain NPR1, active compounds read low 0.945 | S. cerevisiae deletion strains, locus YNL233W, strain BNI4, active compounds read low 1.03 | S. cerevisiae deletion strains, locus YNL250W, strain rad50, active compounds read low 1.04 | S. cerevisiae deletion strains, locus YNL271C, strain bni1, active compounds read low 1 | S. cerevisiae deletion strains, locus YNL298W, strain CLA4, active compounds read low 1.03 | S. cerevisiae deletion strains, locus YNL322C, strain KRE1, active compounds read low 1.05 | S. cerevisiae deletion strains, locus YOL006C, strain TOP1, active compounds read low 1.02 | S. cerevisiae deletion strains, locus YOL012C, strain htz1 1.11 | S. cerevisiae deletion strains, locus YOR061W, strain CKA2, active compounds read low 1.03 | S. cerevisiae deletion strains, locus YOR069W, strain VPS5, active compounds read low 1.03 | S. cerevisiae deletion strains, locus YOR184W, strain ser1, active compounds read low 1.01 | S. cerevisiae deletion strains, locus YOR231W, strain MKK1, active compounds read low 1.02 | S. cerevisiae deletion strains, locus YPL055C, strain LGE1, active compounds read low 1.03 | S. cerevisiae deletion strains, locus YPL241C, strain CIN2, active compounds read low 1.05 | S. cerevisiae deletion strains, locus YPL256C, strain CLN2, active compounds read low 1.06 | S. cerevisiae deletion strains, locus YPR119W, strain clb2, active compounds read low 1.06 | S. cerevisiae deletion strains, strain wtn01, active compounds read low 1.02 | S. cerevisiae strains, strain wild type, active compounds read low 1.04
